Records with an inconclusive call do not appear. Entries that show only a call come without a potency. Activity calls are given as the source filed them. Calls follow the shape of the dose curve; as a rule, active = well fitted activation curve with a large enough effect; inconclusive = small, poorly fitted or top-dose-only effect; inactive = flat fitted curve, though single readings scatter.
target: Cellular tumor antigen p53 (Homo sapiens) (UniProt P04637); test: Primary qHTS for small molecule compounds that upregulate eGFP-tagged delta133p53alpha (in C-terminal) cells. (AID 2060324); details: NCI-H358 delta133p53alpha-eGFP (C-terminal tag), GFP fluorescence imaging, 24 h; series mostly up to 57.5 µM
Text: Assay Development and Screening Technology
National Center for Advancing Translational Sciences (NCATS),
National Institute of Health (NIH), Rockville, Maryland
Cellular senescence (CS) is one of the hallmarks of aging and age-related diseases. Senescent cells are characterized by an irreversible growth arrest, an increase in senescence-associated beta-galactosidase (SA-beta-gal) activity and p16INK4a expression, an activation of the DNA damage response pathways, and the emergence of a senescence-associated secretory phenotype (SASP).
Delta133p53alpha, a human/primate-specific p53 protein isoform, delays or inhibits the induction of CS and SASP in various types of human cells, including progeria-derived fibroblasts, primary normal astrocytes, and CD8+ T lymphocytes. Induction of delta133p53alpha with small molecule compounds may provide therapeutic opportunities for inhibition of senescence/SASP-associated pathologies in progeria syndromes, astrocyte-mediated neuroprotection in neurodegenerative diseases, and possibly prevention and treatment of a wider range of senescence- and aging-associated diseases.
Here we report the development and validation of a cell-based quantitative high throughput screening (qHTS) assay in 1,536-well format. This qHTS assay uses the NCI-H358 cell line with doxycycline-inducible expression of enhanced green fluorescent protein (eGFP)-tagged delta133p53alpha, which allows efficient and highly quantitative measurement of the protein levels.
PROTOCOL TABLE (as described by Inglese J, Shamu CE and Guy RK. 2007)
SEQUENCE No. (e.g., 1, 2, 3, etc.); […] (e.g., Cells, Incubation, Reagent, etc.); VALUE; DESCRIPTION.
1; Cells; 4uL; 800 doxycycline treated cells / well in doxycycline-free media, 1536-well black, clear-bottom low base Aurora microplates.
2; Compounds; 23 nL; Kalypsis pin tool (Wako) equipped with 1536-well pin heads, 5-azacytidine positive control.
3; Incubation; 24 hr; 37C, 5% CO2; 95% relative humidity.
4; Aspiration; 1x; BioTek EL406 washer dispenser (Agilent).
5; Fixing; 3.5% paraformaldehyde, BioTek EL406 washer dispenser (Agilent).
6; Washing; 1x PBS; BioTek EL406 washer dispenser (Agilent).
7; Nuclei staining; 1:1000 dilution of Hoechst 33342 (Thermofisher), BioTek EL406 washer dispenser (Agilent).
8; Incubation; 20 min; in the dark at room temperature.
9; Washing; 2x, 1x PBS (ThermoFisher), BioTek EL406 washer dispenser (Agilent).
10; Reagent; 10 uL; 1x PBS per well, sealed with clear adhesive tape.
11; Detection; Fluorescence, Acumen eX3 laser scanning cytometer (STP Labtech), GFP filters […].
NOTES (numbers refer to sequence numbers above).
1. NCI-H358 cells expressing eGFP-tagged delta133p53alpha were grown in T75 culture flasks and treated with doxycycline for 24h, at 10 ng/ml for eGFP-D133p53a cells (N-terminal cell) and 100 ng/ml for D133p53a-eGFP cells (C-terminal cells). Cells were trypsinized, counted using a Counted 3 Automated Cell Counter (Thermo Fisher), and diluted to a concentration of 200,000 cells/ml. A Multidrop Combi Reagent Dispenser (ThermoFisher) was used to dispense 800 cells/well in […] of doxycycline-free media, into 1536-well black/clear bottom low base plates (AuroraMicroplates).
2. After plating cells, 23 nl of compound library, DMSO vehicle control or positive control (5-azacytidine) were transferred by Pin Tool (Wako). The plate map layout was the same for each plate: (column 1) non-doxycycline treated cells + DMSO vehicle control; (column 2) doxycycline treated cells + DMSO vehicle control baseline; (column 3) doxycycline treated cells + positive control 57.5 uM final concentration 5-azacytidine; (column 4) doxycycline treated cells + serial dilution of 5-azacytidine, 16-point 1:2 titration spanning 1.8 nM to […] final concentration; (columns 5-48) doxycycline treated cells + titration of library compounds.
3. Cells were incubated at 37 °C, 5 % CO2, 95% RH with breathable metal lid for 24h.
4-10. […] […]

Sequence of Cellular tumor antigen p53 (Homo sapiens) (P04637 whole entry, looked up): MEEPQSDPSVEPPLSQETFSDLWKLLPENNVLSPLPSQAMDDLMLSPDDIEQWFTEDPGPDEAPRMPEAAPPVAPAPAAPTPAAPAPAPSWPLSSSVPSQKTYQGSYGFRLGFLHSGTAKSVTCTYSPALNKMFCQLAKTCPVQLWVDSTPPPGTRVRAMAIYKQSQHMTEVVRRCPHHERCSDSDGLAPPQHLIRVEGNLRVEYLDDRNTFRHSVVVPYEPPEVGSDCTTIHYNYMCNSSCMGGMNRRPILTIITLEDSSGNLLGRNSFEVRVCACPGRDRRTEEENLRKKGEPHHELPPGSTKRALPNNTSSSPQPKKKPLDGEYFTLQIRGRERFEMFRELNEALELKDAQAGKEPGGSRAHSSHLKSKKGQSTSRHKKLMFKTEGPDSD

Structure (SMILES)	Potency
Clc1ccc(Cn2c(CN3CCCC3)nc3ccccc32)cc1	inactive
CN1CCN2c3ccccc3Cc3ccccc3C2C1 (stereo not given)	inactive
Cc1cccc(C)c1NC(=O)C(C)N (stereo not given)	inactive
NC1[C@H]2CN(c3nc4c(cc3F)c(=O)c(C(=O)O)cn4-c3ccc(F)cc3F)C[C@@H]12 (stereo not given in full)	inactive
C[C@H](NC(=O)/C(C#N)=C/c1ccc(O)c(O)c1)c1ccccc1	inactive
Nc1ncnc2c1c(-c1ccc(Oc3ccccc3)cc1)cn2C1CCCC1	inactive
CCC(C)N(C)C(=O)c1cc2ccccc2c(-c2ccccc2Cl)n1 (stereo not given)	inactive
CCCCS(=N)(=O)CCC(N)C(=O)O (stereo not given)	inactive
COc1ccc(CCN(C)CCCC(C#N)(c2ccc(OC)c(OC)c2)C(C)C)cc1OC (stereo not given)	inactive
CN1CCC2(CCN3CCc4c(oc5ccccc45)C3C2)N(C)C1=O (stereo not given)	inactive
C[N+](C)(C)CCOC(=O)CCC(=O)OCC[N+](C)(C)C	inactive
N[C@H](C(=O)O)[C@H]1C[C@@H]1C(=O)O	inactive
CCc1cccc(N(C)C(N)=Nc2cccc3ccccc23)c1	inactive
O=C(O)Cc1c[nH]c2ccc(O)cc12	inactive
C[C@H]1CC2C3CCC4=CC(=O)C=C[C@]4(C)[C@@]3(Cl)[C@@H](O)C[C@]2(C)[C@@]1(O)C(=O)CO (stereo not given in full)	inactive
CC(C)NC[C@H](O)COc1cccc2[nH]ccc12	inactive
CCCCNc1ccc(C(=O)OCCN(C)C)cc1	inactive
CC(C)(C=O)Cc1cc(C(C)(C)C)c(O)c(C(C)(C)C)c1	inactive
CNC(=O)c1cc2c(cn1)[nH]c1ccccc12	inactive
NC(=O)C(=O)O	inactive

Structure (SMILES)	Potency
Nc1nc(OCc2ccccc2)c2[nH]cnc2n1	inactive
N[C@H](C(=O)O)[C@H](O)C(=O)O	inactive
COCCOc1cc2nc[nH]c(=O)c2cc1OCCOC	inactive
O=C(/C=C/c1ccc(O)cc1)c1ccc(O)cc1O	inactive
Nc1cc(Cl)c(NC2=NCCN2)c(Cl)c1	inactive
CC1CCN(CC[C@H]2CCCN2S(=O)(=O)c2cccc(O)c2)CC1	inactive
CCCCCCCCCCCCCCCC(=O)OC(CC(=O)O)C[N+](C)(C)C (stereo not given)	inactive
Cc1cccc(C)c1OCC(C)N (stereo not given)	inactive
OCc1ccc(-c2nn(Cc3ccccc3)c3ccccc23)o1	inactive
CSc1nc(N)c2ncn([C@@H]3O[C@H](COP(=O)(O)OP(=O)(O)OP(=O)(O)O)[C@@H](O)[C@H]3O)c2n1	inactive
COc1ccc(Cl)cc1C(=O)NCCc1ccc(S(=O)(=O)NC(=O)NC2CCCCC2)cc1	inactive
CC(C)Cn1c(=O)n(C)c(=O)c2[nH]cnc21	inactive
N#Cc1cc([N+](=O)[O-])c2sc(C(N)=O)[n+]([O-])c2c1	inactive
CC(=O)O[C@H]1Cc2ccccc2N(C(N)=O)c2ccccc21	inactive
OC[C@H]1NC[C@@H](O)[C@@H]1O	inactive
CC(CN(C)C)CN1c2ccccc2CCc2ccccc21 (stereo not given)	inactive
CC(C)c1cccc(C(C)C)c1N1C(=O)c2ccc(O)cc2C1=O	inactive
CC(=O)O[C@H]1C[C@@H]2CC[C@@H]3[C@H](CC[C@@]4(C)[C@H]3C[C@H]([N+]3(C)CCCCC3)[C@@H]4OC(C)=O)[C@@]2(C)C[C@@H]1[N+]1(C)CCCCC1	inactive
CC(C)(Sc1ccc(CCN(CCCCC2CCCCC2)C(=O)NC2CCCCC2)cc1)C(=O)O	inactive
CC(C)(Oc1ccc(C2CC2(Cl)Cl)cc1)C(=O)O (stereo not given)	inactive

— PubChem BioAssay (NCATS)
